In all, about 290,000 compounds went through this assay and about 890 (0.31%) were called active. Rule as the data show it: active = inhibition mostly above about 52% (no sharp cut-off); inactive = mostly below about 76%. Many of the other results were omitted from the sample, so actives are more common in it than they were.
Assay: cell-free HIV fusion peptide-binding blockers – biochemical, uHTS, fluorescence dequenching, primary screen (AID 1986)
Details: 30 min, stronger effect = higher value
[1] = measured here: repeat confirmation average inhibition, at 18.6 µM

| Structure (SMILES) | inhibition (at 20 µM) | inhibition [1] |
| --- | --- | --- |
| Cc1ccccc1OCc1nc(-c2ccc(-n3cccc3)cc2)no1 | 3.2% (inactive) | – |
| CC1CCN(C(=O)CSc2nc3ccccc3c(=O)[nH]2)CC1 | -0.9% (inactive) | – |
| CCS(=O)(=O)C1=NN2C(=N)/C(=C\c3ccc(OC(=O)c4ccco4)c(Br)c3)C(=O)N=C2S1 | 52.4% (active) | – |
| CCCn1cc(CN2CCC(Cc3cccc(F)c3)(C(=O)OCC)CC2)c(C)n1 | -3.2% (inactive) | – |
| O=[N+]([O-])c1ccc2c(c1)oc1ccccc12 | -0.8% (inactive) | – |
| O=C(N=c1ccn(-c2nc3ccccc3nc2NS(=O)(=O)c2ccc(Cl)cc2)cc1)c1cccs1 | 19.3% (inactive) | – |
| O=C(O)Cn1cc(/C=N/NC(=O)c2cc3cc(Br)ccc3o2)c2ccccc21 | 29.5% (inactive) | – |
| CN(C)/C=C1/C=C(C=O)OC1=O | -0.5% (inactive) | – |
| Nc1c(C(=O)NCC2CCCO2)sc2nc3c(c(-c4ccco4)c12)CC/C3=C\c1ccco1 (centres undefined) | 64.6% (active) | – |
| O=C(O)C(Cc1ccccc1)N1C(=O)/C(=C/c2cccc3ccccc23)SC1=S (centres undefined) | 52.6% (active) | – |
| Cc1ccc(NC(=O)C2CCN(S(=O)(=O)c3ccc4c(c3)CCCC(=O)N4)CC2)c(Br)c1 | 1.8% (inactive) | – |
| Cc1ccc(N=Cc2cc(Cc3ccccc3Cl)cc([N+](=O)[O-])c2O)c(O)c1 | 64% (active) | 57.3% |
| O=C(O)/C=C/c1ccc([N+](=O)[O-])o1 | 5.1% (inactive) | – |
| c1ccc2sc(NC3=NCN(CC4CCCO4)CN3)nc2c1 (centres undefined) | 1.1% (inactive) | – |
| Cn1c(N=Nc2ccccc2)nc2ccccc21 | 101% (active) | – |
| Cn1cnnc1SCC(=O)Nc1ccc(Cl)cc1 | 1.9% (inactive) | – |
| COc1ccccc1-c1ccc(/C=C2/C=C(C)OC2=O)o1 | 48.6% (inactive) | – |
| NC(=O)c1sc2nnc(-c3ccccc3)c(-c3ccccc3)c2c1N | 1.6% (inactive) | – |
| N#Cc1c(C(F)(F)F)cc(-c2ccccc2)nc1SCc1nc(N)nc(N2CCOCC2)n1 | 66.7% (active) | – |
| CCOC(=O)/C(=N\Nc1cccc(C(F)(F)F)c1)N1CCOCC1 | -4.2% (inactive) | – |
| CC(=O)c1cc(NC(=O)c2ccc(C)cc2)c(=O)oc1/C=C/N(C)C | 25.7% (inactive) | – |
| Cc1c(N=C2N=C(NC(=O)NC(C)(C)C)c3ccccc32)c(=O)n(-c2ccccc2)n1C | -0.2% (inactive) | – |
| CCN1CC=C2C(C#N)=C(N)C(C#N)(C#N)C(CCc3ccccc3)C2C1 (centres undefined) | -0.3% (inactive) | – |
| Clc1ccc(Cn2cc(/C=N/n3cnnc3)c3ccccc32)c(Cl)c1 | -3% (inactive) | – |

| Structure (SMILES) | inhibition (at 20 µM) | inhibition [1] |
| --- | --- | --- |
| Cc1c2ccccc2nc2c(F)c(NC(C)C)c(F)c(F)c12 | 36.2% (inactive) | – |
| Cc1cccc(C)c1NC(=O)CN(C)C(=O)c1ccccc1C(=O)N(C)Cc1ccccc1 | -1.3% (inactive) | – |
| Cc1cccc(C)c1-n1cccc1/C=C1/C(=N)N2C(=NC1=O)SN=C2S(C)(=O)=O | 68.4% (active) | – |
| CCOC(=O)C(C)N1C(=O)S/C(=C\c2ccc(-c3ccccc3C(=O)O)o2)C1=O (centres undefined) | 22.7% (inactive) | – |
| COc1cc(/C=C2/C(=O)ON=C2c2ccccc2)ccc1O | 10.6% (inactive) | – |
| CCOc1ccccc1C(=O)NC1CCN(Cc2ccccc2)CC1 | -0.3% (inactive) | – |
| Cc1ccc(-c2csc3ncnc(SCC(=O)O)c23)cc1 | 0.9% (inactive) | – |
| O=C(CSc1nnc(-c2ccccc2F)o1)NC1CCCCC1 | -0.3% (inactive) | – |
| O=C(COc1ccc(Cl)cc1Cl)Nc1ccc2nc3n(c(=O)c2c1)CCCC3 | -2.9% (inactive) | – |
| CCOC(=O)c1c(NC(=S)Nc2ccc(Cl)cc2)sc2c1CCN(C)C2 | 23.1% (inactive) | – |
| Cc1cccc(N=C2NC(=O)S/C2=C\c2ccco2)c1 | 71.9% (active) | – |
| O=C(N/N=C/c1cccc([N+](=O)[O-])c1)c1cc(-c2ccc3c4c(cccc24)CC3)n[nH]1 | -6.3% (inactive) | – |
| CC1=CSC2=NC(=O)/C(=C\c3cccn3-c3ccccc3)C(=N)N12 | 8.7% (inactive) | – |
| O=C(O)c1cc(Cl)c(Cl)cc1C(=O)N1CCOCC1 | 1.9% (inactive) | – |
| O=C(NN=C1CCN(Cc2ccccc2)CC1)c1cc2ccccc2cc1O | 56% (active) | – |
| COc1ccc(/C=N/N=C2/NC(=O)C(CC(=O)O)S2)cc1OCc1ccc(Cl)cc1 (centres undefined) | 44% (inactive) | – |
| O=C(N/N=C/c1cc(Br)cc(Br)c1O)c1ccncc1 | 103% (active) | 59.2% |
| O=C1/C(=C\c2ccco2)SC(=S)N1Cc1ccccc1 | 66% (inactive) | -1.7% |
| CC1CCC2(CC1)Nc1ccccc1C(=O)N2c1ccccc1 (centres undefined) | -0.5% (inactive) | – |
| Cc1oncc1C(=O)NC1CCCCC1 | 0.8% (inactive) | – |
| O=c1c2cccc3c(N4CCOCC4)ccc(c32)c2nc3ccccc3n12 | 113% (active) | – |
| CC1(C)C(=O)OC(c2cccs2)C(C)(C)C1=O (centres undefined) | 0.5% (inactive) | – |
| CC1=CC2=NC(=O)/C(=C\c3cc(C)n(-c4ccccc4F)c3C)C(=N)N2O1 | 3.2% (inactive) | – |
| COc1ccc(/C=C2\C(=O)NC(=S)N2C(=O)c2ccc(F)cc2)cc1 | 70.6% (active) | 59.8% |

| Structure (SMILES) | inhibition (at 20 µM) | inhibition [1] |
| --- | --- | --- |
| O=C(/C=C/c1ccccc1)Nc1cccnc1Cl | -1.1% (inactive) | – |
| O=C(NCCSCc1c(F)cccc1Cl)c1ccco1 | -1.3% (inactive) | – |
| N#Cc1c(C(F)(F)F)cc(-c2ccccc2)nc1SCCN1CCOCC1 | 2.6% (inactive) | – |
| O=S(=O)([N-]c1nc2ccccc2nc1-[n+]1ccc(Cc2ccccc2)cc1)c1ccc(Br)s1 | 12.8% (inactive) | – |
| Cc1ccc(Sc2ccc(/C=C3/C(=O)NN(c4ccccc4)C3=O)o2)cc1 | 9.4% (inactive) | – |
| CCCCCCc1cc2cc(-c3nnc(-c4cc(OC)c(OC)c(OC)c4)o3)c(=O)oc2cc1O | 73.7% (active) | 61.9% |
| CCC(=O)OCc1cc2cccc(C)c2[nH]c1=O | -1.9% (inactive) | – |
| CCCCNC(=O)Oc1cc(CCl)on1 | 0.1% (inactive) | – |
| O=[N+]([O-])c1nn(-c2ccc3c(c2)OCCO3)n(O)c1=NCc1ccc(F)cc1Cl | 51.7% (active) | – |
| Cc1ccc(/C=C(/C#N)C(=O)NC(C)c2ccccc2)o1 (centres undefined) | 3.2% (inactive) | – |
| CC(=O)Nc1ccc(C(=O)OCC(=O)c2ccc(C)c([N+](=O)[O-])c2)cc1 | 0.2% (inactive) | – |
| COc1ccc(Br)cc1C(=O)Nc1ccc(N2CCCC2)cc1 | -1.9% (inactive) | – |
| CCCNC(=O)NC(=O)CSc1nnc(C)n1N | 1.6% (inactive) | – |
| COc1ccc(Cc2noc(-c3ccc(OC)c(OC)c3)n2)cc1OC | 0.9% (inactive) | – |
| COc1cc(/C=C2/C(=O)NN(c3ccccc3)C2=O)cc(Br)c1O | 34.5% (inactive) | – |
| O=C(CCCCCCCCC(=O)N/N=C/c1ccco1)N/N=C/c1ccco1 | -2.2% (inactive) | – |
| CS(=O)(=O)Nc1ccc(C(=O)Nc2ccc3c(c2)OCO3)cc1 | -0.8% (inactive) | – |
| Cc1ccc(CN(C(=O)Cn2nnc3ccccc32)C(C(=O)NCc2ccco2)c2ccc(C)o2)cc1 (centres undefined) | 0.4% (inactive) | – |
| C/C=C\C=C/C(=O)Nc1cccc(C2=NOC3(C2)C[C@H](C(N)=O)N(C(=O)c2ccc(OC)cc2)C3)c1 (some centres undefined) | 5.2% (inactive) | – |
| COc1ccc(C2CC(=O)c3cnc(NC(=O)c4cccc(OC)c4)nc3C2)cc1 (centres undefined) | 5.8% (inactive) | – |
| Oc1ccc(C=Nc2ccc(N3CCOCC3)cc2)c(O)c1 | 6.1% (inactive) | – |
| Nc1nnc(SCc2ccc([N+](=O)[O-])cc2)s1 | 0.4% (inactive) | – |
| CCCCc1ccc(-c2csc(/C(C#N)=C/c3ccc(C)o3)n2)cc1 | 0.2% (inactive) | – |
| CCN(CC)S(=O)(=O)c1ccc(NC(=S)NC(=O)C2CCC2)cc1 | 0.1% (inactive) | – |

| Structure (SMILES) | inhibition (at 20 µM) | inhibition [1] |
| --- | --- | --- |
| Cc1nnc(NC(=O)C23CC4CC(CC(C4)C2)C3)s1 | 2.2% (inactive) | – |
| COc1ccc2[nH]cc(/C=C/c3cc[n+](C)cc3)c2c1 | 18.3% (inactive) | – |
| CN(C)CCCNS(=O)(=O)c1ccc(N2CCC(c3ccc(Cl)cc3)=N2)cc1 | -4.9% (inactive) | – |
| COc1ccc(NC(C)C(=O)Nc2ccc(C#N)cc2)cc1Cl (centres undefined) | 0.7% (inactive) | – |
| O=c1/c(=C/c2ccccn2)sc2nc3ccccc3n12 | -0.5% (inactive) | – |
| O=S(=O)(Cc1ccccc1)NCC1CCCO1 (centres undefined) | -2.7% (inactive) | – |
| Cn1c(=O)n(C)c2cc(/C=N/NC(=O)c3ccncc3)ccc21 | 1.3% (inactive) | – |
| O=C(O)c1cccc(NC(=S)N/N=C/c2cccc(O)c2)c1 | 1.3% (inactive) | – |
| O=C(c1nc2ccccn2c1CNCC1OCCc2ccccc21)N1CCOCC1 (centres undefined) | -0.8% (inactive) | – |
| O=C(NCc1cccs1)C1CC(=O)N(c2ccccc2)C1 (centres undefined) | -2.2% (inactive) | – |
| COC(=O)c1ccccc1NC(=O)c1ccc2c(c1)OCCCO2 | -0.4% (inactive) | – |
| Cc1ccc(-c2csc3ncnc(SCc4ccc(C(=O)O)cc4)c23)cc1 | 66.8% (active) | – |
| C[n+]1cc(C(=O)N2CCCCC2)ccc1/C=C/c1c[nH]c2ccccc12 | 148% (inactive) | – |
| Cc1cccc(NC(=O)NC2CCCc3ccccc32)c1 (centres undefined) | -2.1% (inactive) | – |
| C=CCn1cc(/C=C/c2cc[n+](C)cc2)c2ccccc21 | 185% (inactive) | – |
| CC1=Nc2nc(N3CCCCC3)c(C#N)c3c4c(nc(c23)N1)N(c1ccc(C(C)C)cc1)C(=O)C4 | 63.9% (active) | – |
| Nc1c(C(=O)N/N=C/c2cccnc2)oc2nc(-c3ccco3)cc(-c3ccco3)c12 | 99.1% (inactive) | 9.2% |
| O=C(NCC1(c2ccccc2)CCCC1)c1cccc(Br)c1 | -2.2% (inactive) | – |
| COc1ccc(OC)c(/C=C2\SC(=S)N(Cc3cccnc3)C2=O)c1 | 36.3% (inactive) | – |
| CCN(CC)c1ccc(/C=C(/C#N)C(=O)NC(C)C)o1 | 113% (active) | – |
| O=[N+]([O-])c1ccc(N2N=C(c3ccccc3)CC2c2ccccc2O)cc1 (centres undefined) | 38.9% (inactive) | – |

From PubChem BioAssay AID1986 (Sanford-Burnham Center for Chemical Genomics, 2009)
